Assay outcomes (PubChem BioAssay)
HPGD inh: HPGD (human) dehydrogenase inhibition. Potency, µM, most hits filed as inhibitors. P15428. purified HPGD, NADH fluorescence kinetic, PGE2 substrate. 4.3% of 150,000 active; active means well fitted inhibition curve with a large enough effect, not every such curve was filed as active; inconclusive means small, poorly fitted or top-dose-only effect, or another doubt; inactive means no such curve, though single readings can be large or run the other way
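NADH formation kinetics: reaction with 30 uM PGE2 and 1 mM NAD+ (final), 20 nM enzyme, Tris-HCl pH 8 with Tween 20, after 15 min compound preincubation at room temperature. Fluorescence change, last versus first of five reads.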
ALDH1A1 block: inhibitors of human aldehyde dehydrogenase 1A1; Purified ALDH1A1, NADH fluorescence, propionaldehyde substrate; Potency, µM (highest dose often 75.3 µM), most hits filed as inhibitors; 7.3% of 220,000 active; active means well fitted inhibition curve with a large enough effect, not every such curve was filed as active; inconclusive means small, poorly fitted or top-dose-only effect, or another doubt; inactive means no such curve, though single readings can be large or run the other way
Target sequence (P00352 whole entry, looked up): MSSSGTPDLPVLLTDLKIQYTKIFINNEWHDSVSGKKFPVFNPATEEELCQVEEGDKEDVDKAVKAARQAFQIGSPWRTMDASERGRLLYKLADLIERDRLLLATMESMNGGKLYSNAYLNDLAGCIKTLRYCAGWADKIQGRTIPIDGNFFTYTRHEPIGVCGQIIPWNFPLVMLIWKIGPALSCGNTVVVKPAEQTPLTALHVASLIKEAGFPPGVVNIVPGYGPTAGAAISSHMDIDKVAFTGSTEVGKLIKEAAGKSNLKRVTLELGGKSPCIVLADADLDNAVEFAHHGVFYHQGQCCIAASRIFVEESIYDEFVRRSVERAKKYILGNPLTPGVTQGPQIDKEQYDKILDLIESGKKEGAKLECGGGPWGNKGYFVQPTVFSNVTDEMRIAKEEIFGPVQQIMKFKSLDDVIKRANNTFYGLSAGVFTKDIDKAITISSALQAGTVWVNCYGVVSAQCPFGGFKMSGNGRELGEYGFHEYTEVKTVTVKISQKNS
HttQ103 aggreg: reduces HttQ103-GFP aggregates in PC12 cells; PC12 HttQ103-GFP aggregates, Acumen cytometry, 40 h; Potency, µM (top dose mostly 46.1 µM), usual class: inhibitors; 1.1% of 220,000 active; further: nearly all actives have a fitted effect of over 60% in size
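Aggregates are detected as GFP objects 1–25 µm with signal 6 STDEV over background in lysates of induced PC12 cells. These carry Huntingtin exon 1 with 103 glutamines fused to GFP under an ecdysone promoter; compounds titrated.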
HTT ATP protect: Huntington cell model cytoprotection by ATP luminescence; PC12 HTT-Q103 induced, cytoprotection, ATP luminescence, 40 h; Potency, µM (highest dose often 56.4 µM), most hits filed as activators; 0.14% of 230,000 active; AID 1471; further: nearly all actives have a fitted effect of over 45% in size
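Stable PC12 Q103-GFP cells in serum-supplemented, phenol red-free DMEM; induction by tebufenozide at 100 nM final; compound dose series; cell viability quantified luminescently from ATP.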
LMNA splice mod: changes lamin A minigene splicing in HeLa cells; HeLa LMNA splicing GFP/RFP minigene ratio, 48 h; 0.01% of 200,000 active; Potency, µM (top dose mostly 46.1 µM), most hits filed as inhibitors; active means well fitted inhibition curve with a large enough effect in the signal ratio, with a control signal flat, not every such curve was filed as active; inconclusive means small, poorly fitted or top-dose-only effect, or effect the other way, or a change in a side signal; the % refers to the signal ratio
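S3 HeLa cells stably expressing lamin A-EGFP splicing minigene plus DsRed2, 600 cells/well, 48 h compound exposure at 37C. Laser-scanning cytometry; analysed as GFP (500-530 nm)/RFP (575-640 nm) total intensity ratio; 0.5% DMSO vehicle.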
Luc counter: blocks Kinase-Glo luciferase, a counter-screen artifact. Q27757. Kinase-Glo luciferase, ATP luminescence, 8 min. Potency, µM (series often up to 38.3 µM), usual class: inhibitors. 0.28% of 200,000 active. AID 1379; further: nearly all actives have a fitted effect of over 60% in size
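Kinase-Glo luciferase light output from ATP and luciferin was measured with 10 uM ATP, within the enzyme's linear range. Buffer: 50 mM imidazole pH 7.2, 50 mM KCl, 7 mM MgCl2, 0.01% Tween 20, 0.05% BSA; luminescence read after 8 min at ambient temperature.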
Large screens that a line does not name were inactive. Shown are actives, neighbours in structure and some others; about 9% of the full set was active somewhere. Unless noted, the call rests on the fitted dose curve; in most records, active means well fitted curve in the direction sought with a large enough effect; inconclusive means small, poorly fitted or top-dose-only effect, or another doubt; inactive means no such curve, though single readings can be large; an effect the other way counts as inactive or inconclusive.

Cc1ccc(C)c(NC(=S)NCc2ccc3[nH]c4c(c3c2)CCCC4)c1	HttQ103 aggreg inconclusive, LMNA splice mod inconclusive (no result: HTT ATP protect)
c1cncc(-c2ccc3ncnc(N4CCNCC4)c3c2)c1	none (no result: HttQ103 aggreg)
Cc1ccc(-n2nc3c([n+]2[O-])CCc2nonc2-3)cc1	ALDH1A1 block inconclusive (no result: HPGD inh, HttQ103 aggreg, HTT ATP protect, LMNA splice mod)
Cc1nn(C(=O)c2ccco2)c(C)c1Sc1ccc(Cl)cc1	ALDH1A1 block inconclusive
Cn1ccnc1SCC(=O)Nc1ccc2c(c1)OCO2	ALDH1A1 block 14.1µM (no result: HPGD inh)
COc1ccccc1/C=C1\SC(=S)N(N2C(=O)CCCC2=O)C1=O	ALDH1A1 block 25µM, LMNA splice mod inconclusive (no result: HPGD inh)
Cc1cc(S(=O)(=O)NC2CCCCC2)ccc1-n1cnnn1	none (no result: HPGD inh)
N#C/C(=C\Nc1ccccc1O)c1nc2ccccc2o1	ALDH1A1 block inconclusive, HttQ103 aggreg 5.6µM, LMNA splice mod inconclusive
CCC/C(=N\NC(=O)CNC(=O)/C=C/c1ccco1)c1ccccc1	none
CCc1cc(C(=O)COc2ccccc2F)c(O)cc1O	HPGD inh 32µM, ALDH1A1 block inconclusive, HttQ103 aggreg inconclusive, LMNA splice mod inconclusive
Cc1ccc(C(=O)CC2(O)C(=O)N(Cc3ccccc3)c3ccccc32)o1 (configuration not stated)	ALDH1A1 block 0.708µM
O=C(NCc1cccs1)c1ccccc1F	HPGD inh 20µM
COc1ccc(CN2CCCC(C(=O)N3CCCC3)C2)cc1 (configuration not stated)	none
Fc1ccccc1N=C1NN=C(c2ccccc2)CS1	ALDH1A1 block inconclusive, HttQ103 aggreg inconclusive, LMNA splice mod inconclusive (no result: HPGD inh)
COc1ccc(N2C(C)=CS/C2=C(/C#N)c2nnc(N3CCOCC3)n2-c2ccccc2)cc1	ALDH1A1 block 22µM
CSC1=NCCN1C(=O)c1ccc(S(=O)(=O)N2CCCCC2)cc1	ALDH1A1 block inconclusive
Cc1c(Cl)ccc2c1NC(=O)[C@]21N[C@@H](CCC(N)=O)[C@H]2C(=O)N(c3ccc(F)cc3)C(=O)[C@H]21	ALDH1A1 block 14µM, LMNA splice mod inconclusive
c1ccc(-n2nnnc2OCCOc2nnnn2-c2ccccc2)cc1	ALDH1A1 block 2.5µM
CCc1ccc(C(=O)Cn2ncc(Cl)c(Cl)c2=O)cc1	ALDH1A1 block 14.1µM, HttQ103 aggreg inconclusive, LMNA splice mod inconclusive
O=C(CN1C(=O)C(=O)c2ccccc21)OCN1C(=O)c2ccccc2C1=O	none (no result: HPGD inh)
CC(C)N1C(=O)/C(=C\c2nc3ccccc3c(=O)[nH]2)c2ccccc21	ALDH1A1 block 13µM, LMNA splice mod inconclusive (no result: HTT ATP protect)
CC(=O)NC1CC2CCC(C1)N2Cc1ccc(C)cc1 (configuration not stated)	none
O=C(CSc1ncnc2nc[nH]c12)Nc1ccccc1C(F)(F)F	HPGD inh 8.9µM
CN(Cc1ccccc1)C(=O)COC(=O)/C=C/c1ccco1	ALDH1A1 block inconclusive (no result: HPGD inh)
O=C(CSc1nc2c([nH]c3ccccc32)c(=O)n1-c1ccccc1)Nc1ccc(Cl)c(Cl)c1	none (no result: HPGD inh, ALDH1A1 block, HttQ103 aggreg, HTT ATP protect, Luc counter)
COc1ccc(-c2nc3ccncc3[nH]2)cc1OC	HPGD inh inconclusive, ALDH1A1 block inconclusive, Luc counter inconclusive
Cc1ccc(N2CC(C(=O)OCc3ccc([N+](=O)[O-])cc3)CC2=O)cc1 (configuration not stated)	HPGD inh 25µM, ALDH1A1 block 11µM
CC(C)(C)c1ccc(C2(C)NC(=O)N(CC(=O)Nc3ccc4c(c3)OCO4)C2=O)cc1 (configuration not stated)	none
Cc1ccc2nc(-c3ccc(SCC(=O)Nc4nnc(C)s4)nc3)[nH]c2c1	HPGD inh inconclusive, HttQ103 aggreg 16µM, LMNA splice mod inconclusive
COCCn1c(SCC(=O)N2CCCc3ccccc32)nc2cccnc21	ALDH1A1 block 3.2µM, HTT ATP protect inconclusive
